# ST2 IL33 inh – inhibitors of human ST2 (IL1RL1) binding to IL-33; AID 1259354; inhibition, % for hits at 17 µM; AlphaLISA ST2-Fc/biotin-IL-33 interaction, 1 h; 2.3% of 78,000 active; Q01638; in the data active means inhibition above about 30%
# Target sequence (Q01638 whole entry, looked up): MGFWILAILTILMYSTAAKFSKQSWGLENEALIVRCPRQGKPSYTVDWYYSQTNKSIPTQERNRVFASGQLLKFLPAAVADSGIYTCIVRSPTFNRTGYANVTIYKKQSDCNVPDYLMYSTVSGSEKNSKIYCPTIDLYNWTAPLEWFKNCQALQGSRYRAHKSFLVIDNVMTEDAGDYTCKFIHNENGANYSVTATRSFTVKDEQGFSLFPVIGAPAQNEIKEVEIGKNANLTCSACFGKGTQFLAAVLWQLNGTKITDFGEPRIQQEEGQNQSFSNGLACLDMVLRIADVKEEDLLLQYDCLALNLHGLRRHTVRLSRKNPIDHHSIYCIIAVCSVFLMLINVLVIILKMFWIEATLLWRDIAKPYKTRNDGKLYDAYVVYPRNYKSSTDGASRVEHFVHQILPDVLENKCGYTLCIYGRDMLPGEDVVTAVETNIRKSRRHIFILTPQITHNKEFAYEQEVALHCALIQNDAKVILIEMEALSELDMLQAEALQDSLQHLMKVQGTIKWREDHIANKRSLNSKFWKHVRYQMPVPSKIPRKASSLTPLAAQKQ
# Numbers stand for hits; – = inactive; ! = a repeat was not active. This excerpt belongs to a sample that is enriched for hits.
SMILES,ST2 IL33 inh
Cc1nc2ccccc2c2c1C(=O)N(c1ccc3c(c1)OCO3)C2=O,51.0%
COc1ccc(N2C(=O)C(N3C(=O)c4ccccc4C3=O)C2c2cccc(OC)c2)cc1 (stereo not given),–
CC1CCc2c(sc(NC(=O)c3ccccc3Cl)c2C(=O)NCc2ccco2)C1 (stereo not given),–
Cc1ccc2c(c1)c1c3n2CCN(C(=O)c2ccccc2)C3CCC1 (stereo not given),30%
CCOC(=O)C1=C(N)OC2=C(C(=O)CC(C)(C)C2)/C1=C1\C=CC=CN1,–
Cc1ccc(NCCC(=O)c2ccc(C)o2)cc1,31%
O=C(CC1CCCCC1)Nc1ccc2c(c1)OCO2,–
CCOC(=O)N1CCN(Cc2ccc3c(c2)CN(C(=O)c2ccc4ncccc4c2)CCO3)CC1,–
Clc1ccccc1-n1ncnc1-c1ccc(Br)cc1,–
Cc1ccc(Nc2cc(C)nc(N3CCN(S(=O)(=O)c4ccc(C)cc4)CC3)n2)cc1,–
COc1cc(/C=C2\C(=O)N(c3ccc(Cl)c(C(=O)O)c3)N=C2C)cc(OC)c1OC,56.0%
CN(C)c1ccc(/C=C/c2nc3ccccc3c(=O)n2CCCO)cc1,–
Cc1ccc(NC(=O)c2c(C)nc3sc(C(=O)N4CCCC4)c(N)c3c2-c2ccco2)c(C)c1,–
Cc1ccc(C(O)=C2C(=O)C(=O)N(c3ccccn3)C2c2ccccc2[N+](=O)[O-])cc1 (stereo not given),–
COc1ccccc1/C=C/C1=NC(=C\c2cccc(Cl)c2)/C(=O)O1,34%
Cc1ccc(/C=C2/SC(N3CCC(C)CC3)=NC2=O)o1,30%
O=C(Cn1cnc2c(cnn2-c2ccc(Cl)cc2)c1=O)Nc1ccc(F)cc1F,–
COC(OC)C12c3ccccc3C(c3ccccc31)[C@@H]1C(=O)N(c3cccc(C)c3C)C(=O)[C@@H]12,–
COc1ccccc1C(=O)Nc1cccc(-c2nc3ncccc3o2)c1,–
Cc1ccc(NCN2C(=O)c3ccccc3C2=O)c(C)c1,–
COc1ccc(/C=C2\N=C(c3ccc(C)c([N+](=O)[O-])c3)OC2=O)cc1,–
COc1ccc(-c2cc3ccccn3c2)c(OC)c1,50%
CCN(CC)c1ccc(NC(=O)c2cnccn2)cc1,56.0%
Cc1ncc2c(c1CNC(=O)CSc1ncccn1)CCN(C(=O)c1ccc(CC(C)C)cc1)C2,–
O=C1Nc2ccccc2N(O)N1c1ccccc1C(F)(F)F,–
SMILES,ST2 IL33 inh
O=C(O)CSc1nc2sc3c(c2c(=O)[nH]1)CCCC3,–
COc1ccc(S(=O)(=O)Nc2ccc(-c3csc(C)n3)cc2)cc1,–
O=C(NCc1cccnc1)c1cc(-c2ccc(Br)cc2)on1,–
CCCS(=O)(=O)N1CCC(C(=O)NC2CC2)CC1,–
CCCCOc1ccc(C(=O)Nc2cc3cc(Br)ccc3oc2=O)cc1,–
CCOc1ccc(C(=O)NC2CC(=O)N(c3cccc(OC)c3)C2)cc1OCC (stereo not given),–
Cc1cc(NC(=O)NC(=O)c2ccc(C(F)(F)F)cc2)no1,–
CN(C)c1ccc(NC(=O)Nc2ccc3nc(-c4ccccn4)c(-c4ccccn4)nc3c2)cc1,–
Fc1ccc(C(Nc2ccccn2)c2c[nH]c3ccccc23)cc1 (stereo not given),–
CC(C)c1nc(Cn2ccnc2-c2ccc(-c3ccn[nH]3)s2)no1,–
CC(C)CCNC(=O)c1cccn2c(=O)c3c4c(sc3nc12)CCCC4,–
O=C1OC(Nc2ccc(S(=O)(=O)Nc3nccs3)cc2)c2ccccc21 (stereo not given),–
COc1ccccc1CNc1ncnc2c1cnn2-c1cccc(C)c1,–
Cc1cccc(N(CC(=O)Nc2ccccc2Cl)S(=O)(=O)c2ccccc2)c1C,–
CC1=NN(c2ccccc2)C(=O)/C1=C\c1ccc(N(C)C)c(Br)c1,39%
O[C@H]1COC[C@@H]1N1CCCN(c2ncnc3c2CCNC3)CC1,–
O=C1OC(c2ccccc2Cl)=N/C1=C\C=C\c1ccccc1,34.0%
CCN(CC)c1ccc(C2Oc3nc(SC)nnc3-c3ccccc3N2C(C)=O)c(OC)c1 (stereo not given),36%
N#C/C(=C\c1ccc(N2CCOCC2)cc1)c1nc2ccccc2[nH]1,–
O=C(c1cc(-c2cccnc2)nc2ccccc12)N1CC[C@H]2CC[C@@H](C1)N2,–
COc1ccc(C2CC(c3ccccc3)=NN2C(=O)c2cc(OC)c(OC)c(OC)c2)cc1 (stereo not given),–
Cc1ccnc(SCCn2c(N3CCCC(C)C3)nc3c2c(=O)[nH]c(=O)n3C)n1 (stereo not given),–
Cc1nc(C2CCCN2)n(-c2cccc3ccccc23)n1 (stereo not given),–
Cc1cccn2c(=O)c(C=Nc3cccc(Cl)c3)c(NCc3ccco3)nc12,–
O=C(CN1C(=O)/C(=C/c2ccccc2F)Sc2ccccc21)NCc1ccccc1Cl,–
SMILES,ST2 IL33 inh
Cc1ncsc1CCC(=O)N1CCCC1c1nc2c(C)cccc2[nH]1 (stereo not given),–
COc1cc(NC(=O)c2c(-c3ccccc3)noc2C)c(OC)cc1Cl,–
Cc1noc(C)c1S(=O)(=O)N1CCC(C(=O)N2CCCCCC2)CC1,–
COCc1cc(C)nc(SCC(=O)c2ccc(Cl)cc2)c1C#N,30%!
COc1ccc(NC(=O)c2cccc(Oc3ccc(C(F)(F)F)cc3[N+](=O)[O-])c2)cc1,–
O=[N+]([O-])c1ccc(S(=O)(=O)c2nc3ccccc3s2)c(Cl)c1,54.0%
Cn1c(C(=O)Nc2nccs2)cc2c(=O)n3ccccc3nc21,–
O=C(Nc1ccc2c(c1)OCO2)c1ccc(Br)cc1,–
COc1ccc(OCc2nc3ccccc3[nH]2)cc1,–
O=C(O)c1ccc(N2CCCC2)c([N+](=O)[O-])c1,–
Brc1ccc(C2C=C(c3ccccc3)Nc3ncnn32)cc1 (stereo not given),–
CCN1C(=O)CSc2ccc(C(=O)NCc3cccs3)cc21,–
COc1ccc(C(=O)N(c2ccc(OC)cc2OC)C2C=CS(=O)(=O)C2)cc1 (stereo not given),–
Cc1ccc2c(c1)c1c3n2CCN(CCC#N)C3CCC1 (stereo not given),–
CCc1ccccc1-c1ccc(NC(C)=O)c(OC)c1,–
COc1cc(/C=C2\C(=O)Nc3ccc(Br)cc32)cc(OC)c1O,–
COc1ccc(C(=O)Nc2sc3c(c2C(N)=O)CCCC3)cc1[N+](=O)[O-],31.0%
CC1=CC(C)(C)Nc2ccc(OC(=O)COc3ccc(Cl)cc3)cc21,–
Cc1cc(NCCCN(C)C)n2c(nc3ccccc32)c1C#N,–
Cc1ccccc1NS(=O)(=O)c1ccc(CC(C)C)cc1,–
O=C1S/C(=C\c2ccc(Cl)cc2Cl)C(=O)N1CN1CCOCC1,–
N#C/C(=C\c1ccc(-c2cc([N+](=O)[O-])ccc2Cl)o1)c1[nH]nc(N)c1C#N,45%
COc1ccc(CNC(C)c2cnn(-c3ccc(F)cc3F)c2C)c(F)c1 (stereo not given),–
Cc1cc(-n2ccnc2C)n2c(nc3ccccc32)c1C#N,–
Cc1ccc(/C=C2/SC(=Nc3ccccc3)NC2=O)c(C)c1,35.0%
SMILES,ST2 IL33 inh
NC(=O)c1ccc(NC(=O)C2CCN(C(=O)Cc3ccccc3)CC2)cc1,–
Cc1ccc(N=C2C(=O)N(CN3CCOCC3)c3ccccc32)cc1,–
CCOc1ccccc1/C=C(\C#N)c1nc(-c2ccc([N+](=O)[O-])cc2)cs1,–
CC1=NN(c2cccc(Br)c2)C(=O)/C1=C\c1ccc(N(C)C)cc1,–
COc1ccc(-c2cc(=O)c3cc(F)ccc3o2)cc1OC,–
COc1cccc(NC(=O)c2ccc(=O)n(Cc3ccc(F)cc3)c2)c1,–
CN(C)CCNc1cc(-c2ccc(Cl)cc2F)c2cc[nH]c2n1,30%
CCC(Cn1ccnc1)NC(=O)c1ccc2c(c1)nnn2C (stereo not given),–
O=C1N=c2ccc(F)cc2=C1c1sc(Nc2ccc(F)cc2)nc1O,48.0%
Cn1c(CSc2nc3ccccc3o2)nc2ccccc21,–
COc1ccccc1-c1cc(C(F)(F)F)nc(S(C)(=O)=O)n1,–
COc1ccc(NC(=O)N[C@H]2CO[C@H]3[C@@H]2OC[C@H]3OC(=O)Nc2ccc(C(C)=O)cc2)cc1,–

# Compound activity deposited in PubChem by Paczesny and Yang Labs, IUPUI and University of Michigan.
